Mito fusion yeast: qHTS Assay for Small Molecule Inhibitors of Mitochondrial Division or Activators of Mitochondrial Fusion; S. cerevisiae fusion-defective mutant growth rescue, CellTiterGlo 48 h; Potency, µM (top dose mostly 46.1 µM), for the others: top-dose growth rescue (activation), hits mostly activators; 320,000 compounds, 0.23% hits; AID 485298, 2010; note: % of control where 0% means no effect; nearly all actives have a fitted effect of over 45% in size
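Compounds are tested for their ability to restore growth of mitochondrial fusion-defective yeast strains at non-permissive 37C in YPEG medium over 48 hours. Viability is quantified by luciferase luminescence.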
TrxR1 substrate: qHTS Assay for Substrates of Mammalian Selenoprotein Thioredoxin Reductase 1 (TrxR1): qHTS. Thioredoxin reductase 1, cytoplasmic (Rattus norvegicus), O89049. purified TrxR1 substrate turnover, NADPH consumption readout. Potency, µM (titrated, usually from 114 µM), without a hit: top-dose activity change, negative = substrate turnover. 390,000 compounds, 0.01% hits. AID 588456, 2011; note: % is set by controls: 0 for no effect and ±100 for the full control effect; nearly all actives have a fitted effect of over 50% in size
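Rat TrxR1, dispensed at 90 nM, was prereduced with 400 uM NADPH (final) for 5 min at ~22 deg C, then incubated with compound 15 min before 400 uM selenite. A first-read NADPH fluorescence drop versus no-compound background flagged substrates.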
mIDH1 inhibitor: qHTS for Inhibitors of mutant isocitrate dehydrogenase 1 (IDH1): qHTS | Isocitrate dehydrogenase [NADP] cytoplasmic (Homo sapiens), O75874 | Potency, µM (top dose mostly 76.6 µM), without a hit: top-dose activity change, negative = inhibition, most hits filed as inhibitors | IDH1-R132H enzyme, NADPH consumption, diaphorase/resazurin fluorescence | 390,000 compounds, 0.093% hits; note: % is set by controls: 0 for no effect and ±100 for the full control effect; nearly all actives have a fitted effect of over 65% in size
Target sequence (O75874 whole entry R132H, stated change not applied): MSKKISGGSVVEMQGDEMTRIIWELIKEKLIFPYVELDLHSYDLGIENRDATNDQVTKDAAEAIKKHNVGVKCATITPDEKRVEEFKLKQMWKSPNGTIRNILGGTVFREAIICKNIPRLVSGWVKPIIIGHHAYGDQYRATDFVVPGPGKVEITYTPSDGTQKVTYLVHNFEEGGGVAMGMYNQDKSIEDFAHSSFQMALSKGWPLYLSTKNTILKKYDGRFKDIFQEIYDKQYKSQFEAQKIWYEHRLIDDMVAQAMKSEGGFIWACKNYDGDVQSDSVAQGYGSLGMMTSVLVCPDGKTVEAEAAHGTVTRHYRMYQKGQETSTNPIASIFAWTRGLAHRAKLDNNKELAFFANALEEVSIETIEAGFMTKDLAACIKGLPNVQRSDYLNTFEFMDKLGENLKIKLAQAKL
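IDH1-R132H (0.5 ug/mL dispensed) in pH 7.5 Tris buffer was preincubated 30 min with compound, then given a substrate mix of 0.016 mM NADPH and 2 mM alpha-KG for 80 min at room temperature; remaining NADPH was read by diaphorase/resazurin fluorescence.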
TrxR1 inh: qHTS Assay for Inhibitors of Mammalian Selenoprotein Thioredoxin Reductase 1 (TrxR1): qHTS; AID 588453, 2011; recombinant rTrxR1, NADPH fluorescence consumption, selenite substrate; 390,000 compounds, 1% hits; Thioredoxin reductase 1, cytoplasmic (Rattus norvegicus), O89049; Potency, µM (highest dose often 114 µM), for inactives: at the highest dose activity change, negative = inhibition, most hits filed as inhibitors; note: % is set by controls: 0 for no effect and ±100 for the full control effect; nearly all actives have a fitted effect of over 65% in size
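Rat TrxR1 (90 nM in the dispensed reagent) was pre-reduced with 400 uM NADPH for 5 min at room temperature, then incubated with compound for 15 min. After 400 uM selenite was added, NADPH fluorescence (Ex 340/Em 450 nm) was followed for 8 min.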
A549 viability: Nrf2 qHTS screen for inhibitors: counterscreen for cytotoxicity; Potency, µM (series often up to 46 µM), for inactives: at the top dose activity change, negative = cytotoxicity, hits mostly inhibitors; 390,000 compounds, 0.16% hits; A549 ARE-Fluc cells, CellTiter-Fluor viability, 18-24 h; note: % is set by controls: 0 for no effect and ±100 for the full control effect
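Cytotoxicity counterscreen: CellTiter-Fluor fluorescence was measured in A549 ARE_Fluc cells after 18-24 h of compound exposure in a concentration series. The subsequent BugLite luminescent read reports ARE-luciferase activity.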
Nrf2 inh: Nrf2 qHTS screen for inhibitors. A549 ARE-Fluc reporter, luciferase luminescence, 18-24 h. Potency, µM (top dose mostly 46 µM), for inactives: at the top dose activity change, negative = inhibition, actives largely listed as inhibitors. 360,000 compounds, 2.1% hits; note: % is set by controls: 0 for no effect and ±100 for the full control effect; nearly all actives have a fitted effect of over 60% in size
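Two sequential reads on A549 ARE_Fluc cells exposed to compound for 18-24 h: a CellTiter-Fluor fluorescence read for viability, then a luciferase luminescence read for Nrf2/ARE activity.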
* hit, by the source's call; ! = a repeat was not active; [ ] = dose if it differs, or a comment. Shown are actives, neighbours in structure and some others; about 3.1% of the full set was active somewhere. Calls come from the whole dose curve; as a rule, active = well fitted curve in the direction sought with a large enough effect; inconclusive = small, poorly fitted or top-dose-only effect, or another doubt; inactive = no such curve, though single readings can be large; an effect the other way counts as inactive or inconclusive. Potency is the fitted concentration of half-maximal effect.

Screening CCSc1nc(N2CCOCC2)c2c(c1C#N)CCCC2 returned Mito fusion yeast 5%, TrxR1 substrate 8%[57.1 µM], mIDH1 inhibitor -2%, TrxR1 inh 10%[57.1 µM] and A549 viability 1%.
For COc1cc(C)c(NC(C)C(=O)c2c(C)[nH]c3ccccc23)cc1OC (centres undefined) the results were TrxR1 substrate -8% and TrxR1 inh -22%.
Screening COc1ccc(NC(=O)c2cccc(N3C(=O)C4C5C=CC(C6CC56)C4C3=O)c2)cc1 (centres undefined) returned Mito fusion yeast -8%, TrxR1 substrate -16%, mIDH1 inhibitor 10%, TrxR1 inh -10%, A549 viability -12% and Nrf2 inh 21µM*.
Screening Cc1cccc(-c2nc(CN3CCCC(C(=O)NCCc4ccc(Cl)cc4)C3)c(C)o2)c1 (centres undefined) returned TrxR1 substrate -2%, mIDH1 inhibitor 15%, TrxR1 inh 23%, A549 viability -18% and Nrf2 inh -28%.
`CCOc1ccc(CCNC(=O)c2nc(-c3cccc(F)c3)n3c2CCCCC3)cc1OCC` gave TrxR1 substrate -2%, mIDH1 inhibitor -6%, TrxR1 inh -5%, A549 viability inconclusive and Nrf2 inh 21µM*.
Screening Cc1ccc(-n2c(SCc3ccc(C#N)cc3)nnc2-c2ccccn2)cc1 returned Mito fusion yeast -2%, TrxR1 substrate -2%, mIDH1 inhibitor -5%, TrxR1 inh 9%, A549 viability -10% and Nrf2 inh -12%.
COC(=O)C(CCSC)NC(=O)c1cc2c(n(-c3ccc(Cl)cc3)c1=O)CCCC2=O (centres undefined) was read as TrxR1 substrate 3%, mIDH1 inhibitor -14%, TrxR1 inh 23%, A549 viability -1% and Nrf2 inh -2%.
For Cc1ccccc1OCc1ccc(-c2nc(C#N)c(NCc3cccnc3)o2)o1 the results were TrxR1 substrate 7%, mIDH1 inhibitor -11%, TrxR1 inh -9%, A549 viability 11% and Nrf2 inh 12µM*.
For Cc1ccc(CNC(=O)CSc2nc3n[nH]c(C)c3c(=N)n2-c2cccc(C)c2)cc1 the results were Mito fusion yeast 9%, TrxR1 substrate 7%[57.1 µM], mIDH1 inhibitor 16%, TrxR1 inh 8%[57.1 µM], A549 viability inconclusive and Nrf2 inh 15µM*.
`Cc1ccc(-n2nc3c(N4CCC(C(=O)NC5CCCCC5)CC4)nnc(C)c3c2C)cc1` gave TrxR1 substrate 0%, mIDH1 inhibitor 10%, TrxR1 inh 3%, A549 viability -5% and Nrf2 inh 16%.
For O=C(COc1ccccc1C(=O)Nc1ccccc1)Nc1ccccc1F the results were TrxR1 substrate -2% and TrxR1 inh -8%.
`Cc1ccc(S(=O)(=O)c2nnn3c2nc(NCCc2ccccc2)c2sccc23)cc1` gave TrxR1 substrate 13%, mIDH1 inhibitor -6%, TrxR1 inh 36%, A549 viability -1% and Nrf2 inh 21µM*.
O=C(CC1Sc2ncnn2C1=O)Nc1ccc(Br)cc1 (centres undefined) was read as Mito fusion yeast 5%, TrxR1 substrate 12%[57.1 µM], mIDH1 inhibitor -9%, TrxR1 inh 1.4µM*, A549 viability 6% and Nrf2 inh 14%.

Bioassay records as filed in PubChem.
